Test results published in the supplement of paper PMC10849652.
The full data set covers some 8,800 targets. This sample favours those with a hit. About 0.5% of all pairs of compound and target were hits.

Columns and labels:
Experiment in all cases: log2 fold change, soluble protein after heating vs DMSO (PISA); higher = thermal stabilisation; K562 lysate, 10 uM; active = over 0.2 and 3.5 SD of the protein, either way, in both replicates (recomputed)
vemurafenib = compound: CCCS(=O)(=O)Nc1ccc(F)c(C(=O)c2c[nH]c3ncc(-c4ccc(Cl)cc4)cc23)c1F [vemurafenib]
Summary of the method: (§1)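 Soluble protein was defined as the supernatant remaining after 21,000xg for 90 min, following pooling of heated aliquots and adjustment to 0.5% NP-40 at 4°C. Before that, crude K562 extract at 1 mg/mL protein in PBS pH 7.4 with 1 mM MgCl2 was treated with 10 μM compound for 30 min and heated for 3 min across 48°C-58°C. Quantification used TMTpro 16plex LC-MS/MS with channel sums equalised, and values are log-two fold changes in thermal stability relative to solvent controls from duplicates.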

[1] = compound: CCCS(=O)(=O)Nc1ccc(F)c(C(=O)c2c[nH]c3ncc(Cl)cc23)c1F
Summary of the method: as §1

barasertib = compound: CCN(CCCOc1ccc2c(Nc3cc(CC(=O)Nc4cccc(F)c4)[nH]n3)ncnc2c1)CCOP(=O)(O)O [barasertib]
Summary of the method: as §1

[2] = compound: CC[C@@H]1C(=O)N(C)c2cnc(Nc3ccc(C(=O)NC4CCN(C)CC4)cc3OC)nc2N1C1CCCC1
Summary of the method: as §1

volasertib = compound: CC[C@@H]1C(=O)N(C)c2cnc(Nc3ccc(C(=O)N[C@H]4CC[C@H](N5CCN(CC6CC6)CC5)CC4)cc3OC)nc2N1C(C)C [volasertib]
Summary of the method: as §1

[3] = compound: CCn1c(C(=O)N(C2CC2)C2CC2)cc2c3c(ncn3C)c(Nc3cc(C)n(C)n3)nc21
Summary of the method: as §1

[4] = compound: CCn1cc(-c2ccnc3[nH]c(-c4cccc(CN(C)C)c4)cc23)c(-c2ccc(NC(=O)N(C)C)cc2)n1
Summary of the method: as §1

[5] = compound: CN1CCC(CNc2ccc3ncc(-c4cccc(OC(F)(F)F)c4)n3n2)CC1
Summary of the method: as §1

saracatinib = compound: CN1CCN(CCOc2cc(OC3CCOCC3)c3c(Nc4c(Cl)ccc5c4OCO5)ncnc3c2)CC1 [saracatinib]
Summary of the method: as §1

sotrastaurin = compound: CN1CCN(c2nc(C3=C(c4c[nH]c5ccccc45)C(=O)NC3=O)c3ccccc3n2)CC1 [sotrastaurin]
Summary of the method: as §1

Measured: log2 fold change

NOSTRIN (UniProt Q8IVI9)
inactive: vemurafenib 0.091 | [1] 0.024 | barasertib 0.085 | [2] -0.178 | volasertib -0.029 | [3] -0.026 | [4] 0.025 | [5] -0.094 | saracatinib -0.001 | sotrastaurin -0.054

OGFR (UniProt Q9NZT2)
inactive: vemurafenib -0.033 | [1] 0.025 | barasertib 0.003 | [2] -0.012 | volasertib -0.067 | [3] 0.004 | [4] 0.12 | [5] -0.039 | saracatinib 0.022 | sotrastaurin 0.053

NUP133 (UniProt Q8WUM0)
inactive: vemurafenib 0.009 | [1] 0.014 | barasertib 0.01 | [2] -0.028 | volasertib -0.081 | [3] 0.05 | [4] -0.047 | [5] 0.04 | saracatinib 0.014 | sotrastaurin 0.038

MRPL58 (UniProt Q14197)
inactive: vemurafenib 0.104 | [1] -0.017 | barasertib 0.033 | [2] -0.033 | volasertib -0.043 | [3] 0.004 | [4] 0.148 | [5] -0.151 | saracatinib 0.04 | sotrastaurin 0.019

NCKAP1L (UniProt P55160)
inactive: vemurafenib -0.14 | [1] 0.032 | barasertib 0.131 | [2] -0.068 | volasertib 0.004 | [3] -0.049 | [4] -0.025 | [5] -0.082 | saracatinib -0.083 | sotrastaurin 0.032

NSUN2 (UniProt Q08J23)
UniProt Q08J23, sequence (Q08J23 whole entry, looked up): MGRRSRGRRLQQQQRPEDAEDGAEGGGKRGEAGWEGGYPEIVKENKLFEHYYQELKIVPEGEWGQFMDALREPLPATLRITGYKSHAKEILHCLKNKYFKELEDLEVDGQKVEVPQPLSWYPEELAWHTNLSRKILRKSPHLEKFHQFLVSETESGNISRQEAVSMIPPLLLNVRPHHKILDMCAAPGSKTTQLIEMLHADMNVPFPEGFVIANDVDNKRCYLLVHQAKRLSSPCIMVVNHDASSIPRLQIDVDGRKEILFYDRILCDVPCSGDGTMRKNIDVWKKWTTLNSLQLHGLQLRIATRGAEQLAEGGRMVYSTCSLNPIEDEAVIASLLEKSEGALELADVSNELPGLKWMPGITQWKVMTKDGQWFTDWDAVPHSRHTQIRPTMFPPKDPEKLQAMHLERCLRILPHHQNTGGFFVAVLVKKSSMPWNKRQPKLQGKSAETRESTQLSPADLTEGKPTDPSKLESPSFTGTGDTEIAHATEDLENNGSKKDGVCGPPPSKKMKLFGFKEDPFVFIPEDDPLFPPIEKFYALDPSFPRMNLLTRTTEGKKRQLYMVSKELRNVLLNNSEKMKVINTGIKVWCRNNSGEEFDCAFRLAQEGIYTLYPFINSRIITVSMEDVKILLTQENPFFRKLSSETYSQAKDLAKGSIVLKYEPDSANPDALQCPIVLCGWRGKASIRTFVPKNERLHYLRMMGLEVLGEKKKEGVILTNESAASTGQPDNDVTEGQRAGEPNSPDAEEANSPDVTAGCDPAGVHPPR
inactive: vemurafenib 0.028 | [1] 0.004 | barasertib -0.006 | [2] -0.032 | volasertib 0.004 | [3] 0.037 | [4] 0.081 | [5] -0.022 | saracatinib 0.006 | sotrastaurin 0.005

NOA1 (UniProt Q8NC60)
UniProt Q8NC60, sequence (Q8NC60 whole entry, looked up): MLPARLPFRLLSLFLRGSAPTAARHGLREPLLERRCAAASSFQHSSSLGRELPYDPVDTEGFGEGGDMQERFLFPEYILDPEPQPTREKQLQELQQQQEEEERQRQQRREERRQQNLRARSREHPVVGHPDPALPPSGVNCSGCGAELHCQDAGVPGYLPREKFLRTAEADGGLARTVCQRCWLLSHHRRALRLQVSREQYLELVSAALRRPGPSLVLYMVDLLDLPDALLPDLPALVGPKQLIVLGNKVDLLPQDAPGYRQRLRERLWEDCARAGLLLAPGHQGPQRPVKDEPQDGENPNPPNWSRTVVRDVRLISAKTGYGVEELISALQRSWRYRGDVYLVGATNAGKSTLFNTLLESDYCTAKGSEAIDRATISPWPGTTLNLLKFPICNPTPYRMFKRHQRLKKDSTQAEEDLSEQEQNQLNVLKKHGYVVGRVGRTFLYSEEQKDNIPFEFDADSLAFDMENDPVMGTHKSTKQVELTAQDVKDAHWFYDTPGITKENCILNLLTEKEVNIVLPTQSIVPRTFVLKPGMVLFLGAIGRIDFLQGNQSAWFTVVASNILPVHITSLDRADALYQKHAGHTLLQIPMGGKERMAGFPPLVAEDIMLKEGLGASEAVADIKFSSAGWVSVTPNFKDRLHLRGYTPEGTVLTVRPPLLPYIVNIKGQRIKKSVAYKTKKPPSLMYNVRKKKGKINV
inactive: vemurafenib 0.041 | [1] -0.009 | barasertib 0.043 | [2] 0.029 | volasertib -0.024 | [3] -0.083 | [4] -0.229 | [5] 0.028 | saracatinib 0.016 | sotrastaurin 0.037

NLRP2 (UniProt Q9NX02)
inactive: vemurafenib -0.011 | [1] -0.003 | barasertib -0.04 | [2] -0.048 | volasertib -0.067 | [3] 0.041 | [4] 0.031 | [5] -0.05 | saracatinib -0.012 | sotrastaurin -0.017

NOB1 (UniProt Q9ULX3)
UniProt Q9ULX3, sequence (Q9ULX3 whole entry, looked up): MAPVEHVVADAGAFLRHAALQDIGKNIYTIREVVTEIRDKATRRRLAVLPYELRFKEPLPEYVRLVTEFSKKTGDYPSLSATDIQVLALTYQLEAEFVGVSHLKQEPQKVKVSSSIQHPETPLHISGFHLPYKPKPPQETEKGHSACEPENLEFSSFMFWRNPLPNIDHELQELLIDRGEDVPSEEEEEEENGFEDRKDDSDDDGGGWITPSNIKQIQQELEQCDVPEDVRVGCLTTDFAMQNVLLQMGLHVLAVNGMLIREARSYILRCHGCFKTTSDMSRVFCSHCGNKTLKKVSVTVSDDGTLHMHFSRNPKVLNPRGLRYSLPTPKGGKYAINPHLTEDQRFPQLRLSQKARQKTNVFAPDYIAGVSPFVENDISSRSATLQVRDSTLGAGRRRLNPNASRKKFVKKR
inactive: vemurafenib -0.002 | [1] 0.032 | barasertib -0.053 | [2] -0.045 | volasertib -0.02 | [3] -0.003 | [5] -0.102 | saracatinib 0.018 | sotrastaurin -0.009
active: [4] 0.274

MRPS18A isoform 2 (UniProt Q9NVS2)
inactive: vemurafenib 0.073 | [1] 0.03 | barasertib 0.037 | [2] 0.073 | volasertib -0.019 | [3] -0.04 | [5] -0.121 | saracatinib -0.042 | sotrastaurin 0.036
active: [4] 0.306

NUP98 (UniProt P52948)
UniProt P52948, sequence (P52948 whole entry, looked up): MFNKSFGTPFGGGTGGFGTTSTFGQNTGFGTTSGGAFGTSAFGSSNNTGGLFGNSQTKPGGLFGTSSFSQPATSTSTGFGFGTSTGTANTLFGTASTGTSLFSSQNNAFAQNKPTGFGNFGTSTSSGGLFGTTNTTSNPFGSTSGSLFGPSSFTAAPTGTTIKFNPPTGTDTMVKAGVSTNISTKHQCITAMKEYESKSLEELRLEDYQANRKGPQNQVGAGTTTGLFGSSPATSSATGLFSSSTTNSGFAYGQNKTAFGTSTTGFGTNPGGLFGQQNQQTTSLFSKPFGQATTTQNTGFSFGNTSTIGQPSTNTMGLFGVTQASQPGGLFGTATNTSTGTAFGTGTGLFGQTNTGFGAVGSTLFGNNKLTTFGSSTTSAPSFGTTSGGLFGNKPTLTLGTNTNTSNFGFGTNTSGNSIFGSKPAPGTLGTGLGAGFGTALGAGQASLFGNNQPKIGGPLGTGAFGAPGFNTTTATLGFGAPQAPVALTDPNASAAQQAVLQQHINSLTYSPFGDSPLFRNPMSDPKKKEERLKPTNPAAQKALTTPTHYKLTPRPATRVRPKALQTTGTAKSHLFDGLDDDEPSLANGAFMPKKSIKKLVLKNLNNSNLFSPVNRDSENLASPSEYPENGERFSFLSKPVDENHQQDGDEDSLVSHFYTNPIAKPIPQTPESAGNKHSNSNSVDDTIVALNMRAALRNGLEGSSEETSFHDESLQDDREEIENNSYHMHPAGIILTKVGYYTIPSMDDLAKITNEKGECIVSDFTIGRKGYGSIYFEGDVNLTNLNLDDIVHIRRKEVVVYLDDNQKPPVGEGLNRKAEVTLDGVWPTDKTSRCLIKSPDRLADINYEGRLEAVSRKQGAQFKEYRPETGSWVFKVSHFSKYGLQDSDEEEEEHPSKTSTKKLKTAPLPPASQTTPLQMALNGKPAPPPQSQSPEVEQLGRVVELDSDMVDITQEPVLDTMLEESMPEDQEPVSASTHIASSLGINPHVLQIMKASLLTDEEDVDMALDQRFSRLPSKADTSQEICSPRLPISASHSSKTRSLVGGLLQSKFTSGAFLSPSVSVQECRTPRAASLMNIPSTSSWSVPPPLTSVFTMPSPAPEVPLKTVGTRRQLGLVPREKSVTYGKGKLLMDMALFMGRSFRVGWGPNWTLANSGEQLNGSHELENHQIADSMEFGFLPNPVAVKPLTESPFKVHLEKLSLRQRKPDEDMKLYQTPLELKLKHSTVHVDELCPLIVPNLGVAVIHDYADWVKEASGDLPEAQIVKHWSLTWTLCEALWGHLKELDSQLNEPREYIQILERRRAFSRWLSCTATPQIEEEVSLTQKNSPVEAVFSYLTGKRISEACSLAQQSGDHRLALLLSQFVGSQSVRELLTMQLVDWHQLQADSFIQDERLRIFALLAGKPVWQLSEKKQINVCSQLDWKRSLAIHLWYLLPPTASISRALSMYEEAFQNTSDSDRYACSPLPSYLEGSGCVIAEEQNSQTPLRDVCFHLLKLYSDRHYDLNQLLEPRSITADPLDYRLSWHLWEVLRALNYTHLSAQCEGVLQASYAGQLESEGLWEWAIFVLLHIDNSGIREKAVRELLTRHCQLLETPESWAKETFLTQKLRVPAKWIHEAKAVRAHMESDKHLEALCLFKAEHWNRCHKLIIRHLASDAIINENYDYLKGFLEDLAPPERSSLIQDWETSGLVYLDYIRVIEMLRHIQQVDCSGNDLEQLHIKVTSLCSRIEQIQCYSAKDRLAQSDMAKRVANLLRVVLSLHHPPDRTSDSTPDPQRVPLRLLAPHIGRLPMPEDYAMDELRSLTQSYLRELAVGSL
inactive: vemurafenib 0.001 | [1] 0.035 | barasertib 0.02 | [2] -0.005 | volasertib -0.071 | [3] 0.031 | [4] -0.062 | [5] 0.019 | saracatinib 0.073 | sotrastaurin -0.005

MTA1 (UniProt Q13330)
UniProt Q13330, sequence (Q13330 whole entry, looked up): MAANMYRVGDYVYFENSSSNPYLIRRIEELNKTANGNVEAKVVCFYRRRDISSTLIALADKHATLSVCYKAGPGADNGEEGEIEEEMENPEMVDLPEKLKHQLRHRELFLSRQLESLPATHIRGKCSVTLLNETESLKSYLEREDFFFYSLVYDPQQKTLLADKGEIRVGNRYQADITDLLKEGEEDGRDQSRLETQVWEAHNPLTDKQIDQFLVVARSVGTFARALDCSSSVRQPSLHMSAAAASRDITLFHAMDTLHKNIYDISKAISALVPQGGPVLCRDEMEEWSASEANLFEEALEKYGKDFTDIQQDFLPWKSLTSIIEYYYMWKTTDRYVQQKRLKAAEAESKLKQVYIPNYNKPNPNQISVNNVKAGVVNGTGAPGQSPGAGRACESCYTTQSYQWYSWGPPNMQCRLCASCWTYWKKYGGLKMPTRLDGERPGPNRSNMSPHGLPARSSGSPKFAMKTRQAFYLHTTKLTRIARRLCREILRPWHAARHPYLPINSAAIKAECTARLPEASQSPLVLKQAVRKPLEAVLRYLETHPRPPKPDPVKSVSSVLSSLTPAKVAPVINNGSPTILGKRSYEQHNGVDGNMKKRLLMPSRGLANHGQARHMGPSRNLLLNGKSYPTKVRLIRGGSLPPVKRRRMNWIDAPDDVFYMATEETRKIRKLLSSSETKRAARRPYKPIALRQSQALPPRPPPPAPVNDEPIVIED
inactive: vemurafenib -0.022 | [1] 0.011 | barasertib 0.008 | [2] -0.005 | volasertib -0.007 | [3] -0.003 | [4] 0.013 | [5] -0.061 | saracatinib 0.018 | sotrastaurin 0.036

NNMT (UniProt P40261)
UniProt P40261, sequence (P40261 whole entry, looked up): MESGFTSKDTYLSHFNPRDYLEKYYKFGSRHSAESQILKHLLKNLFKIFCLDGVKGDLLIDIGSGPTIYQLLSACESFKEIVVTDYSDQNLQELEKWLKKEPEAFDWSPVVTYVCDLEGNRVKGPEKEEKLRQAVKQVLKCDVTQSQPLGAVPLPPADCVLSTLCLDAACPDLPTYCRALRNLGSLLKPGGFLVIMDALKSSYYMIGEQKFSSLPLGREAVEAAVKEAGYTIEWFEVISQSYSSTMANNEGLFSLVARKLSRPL
inactive: vemurafenib 0.024 | [1] -0.036 | barasertib -0.059 | [2] 0.008 | volasertib 0.056 | [3] 0.015 | [4] -0.062 | [5] 0.03 | saracatinib -0.043 | sotrastaurin 0.021

NIPSNAP3A (UniProt Q9UFN0)
UniProt Q9UFN0, sequence (Q9UFN0 whole entry, looked up): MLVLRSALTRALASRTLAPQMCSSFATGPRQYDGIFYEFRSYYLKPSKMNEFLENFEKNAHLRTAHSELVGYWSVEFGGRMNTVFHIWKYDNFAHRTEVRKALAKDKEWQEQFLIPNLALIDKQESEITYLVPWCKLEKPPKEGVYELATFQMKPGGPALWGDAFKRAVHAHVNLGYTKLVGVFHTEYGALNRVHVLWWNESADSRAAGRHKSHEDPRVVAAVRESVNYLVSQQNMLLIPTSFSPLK
inactive: vemurafenib -0.005 | [1] 0.018 | barasertib -0.04 | [2] 0.043 | volasertib 0.019 | [3] -0.024 | [4] 0.324 | [5] -0.213 | saracatinib -0.002 | sotrastaurin 0.021

OSBP (UniProt P22059)
inactive: vemurafenib -0.052 | [1] -0.007 | barasertib -0.004 | [2] -0.076 | volasertib -0.091 | [3] 0.041 | [4] -0.045 | [5] -0.032 | saracatinib 0.011 | sotrastaurin 0.026
